The nature of experiment [1]: ATG_GLI_CIS: Attagene CIS-FACTORIAL HepG2 Assay for human Zinc Finger Protein GLI1 (AID 2282945). Conditions: HepG2, Attagene cis-factorial reporter mRNA, GLI element; actives raise or lower the signal. Summed up: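 Transiently transfected HepG2 cells report endogenous transcription factor activity via cis-element-driven reporter units. After 24 h compound exposure, reporter mRNA was measured by RT-PCR with capillary electrophoresis; bidirectional fitting against DMSO baseline.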

Experiment [2] can be described thus: ATG_GRE_CIS: Attagene CIS-FACTORIAL HepG2 Assay for human Glucocorticoid Response Elements (GRE) (AID 2282947). The settings on record: HepG2 GRE cis-reporter, Attagene multiplex mRNA; actives raise or lower the signal. Put shortly: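 Endogenous transcription factor activity is read through cis-element reporter constructs transiently transfected into HepG2 cells. After 24 h treatment, labelled RT-PCR products are resolved by capillary electrophoresis; DMSO sets baseline for bidirectional curve fitting.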

A short description of experiment [3]: ATG_ISRE_CIS: Attagene CIS-FACTORIAL HepG2 Assay for human Interferon Regulatory Factor 1 (IRF1) binding to an Interferon-Stimulated Response Element (ISRE) (AID 2282948). Conditions: HepG2 ISRE cis-reporter (Attagene), mRNA transcription readout; actives raise or lower the signal. Summed up: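 Transfected HepG2 (multiple reporter transcription units, cis elements) dosed 24 h. RNA → oligo(dT) RT → PCR → 6-FAM primer extension → HpaI → CE. DMSO = negative control/baseline.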

A short description of experiment [4]: ATG_M_32_CIS: Attagene CIS-FACTORIAL HepG2 Assay for M32 Transcription Factor (Internal Marker) (AID 2282949).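 Further: background control marker of the multiplexed CIS panel rather than a real target.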 Conditions: HepG2 Attagene cis-factorial M32 reporter, mRNA; actives raise or lower the signal. Summed up: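 Internal background marker read-out: RT-PCR/capillary electrophoresis fluorescence of reporter transcripts from transiently transfected HepG2 cells after 24 h chemical exposure. Activity fitted bidirectionally relative to DMSO negative control.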

Experiment [5] in a line: ATG_M_06_CIS: Attagene CIS-FACTORIAL HepG2 Assay for M06 Transcription Factor (Internal Marker) (AID 2282950). The settings on record: HepG2 Attagene CIS-FACTORIAL M06 internal marker reporter; actives raise or lower the signal. Summed up:
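Read-out is fluorescence of labelled reporter cDNA fragments resolved by capillary electrophoresis after RT-PCR. Cells: HepG2 carrying transfected cis-promoter reporter units, treated 24 h. Gain or loss of signal fitted relative to DMSO.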

Experiment [6] has as its target Hypoxia-inducible factor 1-alpha (Homo sapiens) (UniProt Q16665). The experiment is described as follows: ATG_HIF1a_CIS: Attagene CIS-FACTORIAL HepG2 Assay for human Hypoxia Inducible Factor 1 (HIF1A) (AID 2282951). Conditions: HepG2 Attagene cis-factorial HIF1a reporter transcription; actives raise or lower the signal. Put shortly:
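In this multiplexed cell assay, HepG2 cells bearing transfected cis reporters are dosed for 24 h and reporter mRNA is read by RT-PCR plus capillary electrophoresis; signal increases and decreases are both scored against DMSO.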

The target of experiment [7] is Hepatocyte nuclear factor 6 (Homo sapiens) (UniProt Q9UBC0). Kind of experiment: ATG_HNF6_CIS: Attagene CIS-FACTORIAL HepG2 Assay for human Hepatocyte Nuclear Factor 6 (HNF6) (AID 2282952). The settings on record: HepG2 Attagene cis-factorial HNF6 reporter transcription; actives raise or lower the signal. Put shortly: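 HepG2 cells transiently transfected with cis-element-driven multiple reporter transcription units, dosed 24 h; reporter mRNA quantified by RT-PCR, FAM primer extension, HpaI digestion and capillary electrophoresis; bidirectional fit versus DMSO baseline.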
Hepatocyte nuclear factor 6 (Homo sapiens), sequence (Q9UBC0 whole entry, looked up): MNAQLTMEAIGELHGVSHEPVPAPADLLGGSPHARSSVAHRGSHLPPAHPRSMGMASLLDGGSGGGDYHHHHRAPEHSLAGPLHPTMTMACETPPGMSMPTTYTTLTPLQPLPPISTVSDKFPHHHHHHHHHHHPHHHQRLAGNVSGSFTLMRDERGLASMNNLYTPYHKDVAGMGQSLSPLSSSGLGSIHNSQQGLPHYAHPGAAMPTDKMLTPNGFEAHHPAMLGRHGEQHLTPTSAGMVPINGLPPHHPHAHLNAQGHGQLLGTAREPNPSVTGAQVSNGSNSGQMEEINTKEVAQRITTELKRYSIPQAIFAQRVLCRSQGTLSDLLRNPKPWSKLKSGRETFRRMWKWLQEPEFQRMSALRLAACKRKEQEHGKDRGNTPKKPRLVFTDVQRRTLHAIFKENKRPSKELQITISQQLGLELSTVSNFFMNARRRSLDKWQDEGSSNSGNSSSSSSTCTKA

Experiment [8] can be described thus: ATG_MRE_CIS: Attagene CIS-FACTORIAL HepG2 Assay for human Metal Responsive Element (MRE) (AID 2282954). The settings on record: HepG2 MRE cis-reporter transcription, Attagene multiplex; actives raise or lower the signal. Summed up:
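Fluorescent reporter fragments separated by capillary electrophoresis give mRNA induction for the MRE unit after 24 h treatment of transfected HepG2 cells. Endogenous transcription-factor activity is read; DMSO serves as negative control and baseline.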

Experiment [9] deals with Paired box protein Pax-6 (Homo sapiens) (UniProt P26367). Kind of experiment: ATG_Pax6_CIS: Attagene CIS-FACTORIAL HepG2 Assay for human Paired Box 6 (PAX6) (AID 2282956). The settings on record: HepG2 CIS-FACTORIAL PAX6 reporter transcription, RNA readout; actives raise or lower the signal. Put shortly:
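Transient MRTU transfection of HepG2 → compound exposure 24 h → TriZol RNA, oligo(dT) RT → PCR, 6-FAM primer extension, HpaI cut → capillary electrophoresis; activity fitted both directions against DMSO.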

Experiment [10] can be described thus: ATG_PXRE_CIS: Attagene CIS-FACTORIAL HepG2 Assay for human Pregnane X Receptor Element (PXRE) (AID 2282957). Conditions: HepG2 Attagene CIS-FACTORIAL PXRE reporter, mRNA; actives raise or lower the signal. Summed up: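 HepG2 cells transiently transfected with cis-regulated multiple reporter transcription units; endogenous factor activity measured as reporter mRNA 24 h after dosing. RT-PCR, fluorescent primer extension, HpaI digestion, capillary electrophoresis; bidirectional fit versus DMSO baseline.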

Experiment [11] is described as follows: ATG_PPRE_CIS: Attagene CIS-FACTORIAL HepG2 Assay for human Peroxisome Proliferator-activated Response Element (PPRE) (AID 2282958). Conditions: HepG2 PPRE cis-element reporter, Attagene transcription factor profiling; actives raise or lower the signal. Put shortly:
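Multiplexed reporter transcription units under cis-regulatory promoters were transfected into HepG2 cells to capture endogenous factor activity. A 24 h incubation preceded RNA isolation and fluorescent RT-PCR fragment analysis.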

Experiment [12] can be described thus: ATG_RORE_CIS: Attagene CIS-FACTORIAL HepG2 Assay for human RAR-related Orphan Receptor Element (RORE) (AID 2282959). The settings on record: HepG2 Attagene cis-factorial RORE reporter, mRNA; actives raise or lower the signal. Put shortly: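 Fluorescence intensity of reporter-specific cDNA fragments, separated by capillary electrophoresis, gives the signal. Source: HepG2 liver cells transiently transfected with cis-element reporters and exposed 24 h; DMSO-normalized bidirectional fit.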

In experiment [13] the target is Transcription factor Sp1 (Homo sapiens) (UniProt P08047). Kind of experiment: ATG_Sp1_CIS: Attagene CIS-FACTORIAL HepG2 Assay for human Specificity Protein 1 (Sp1) (AID 2282961). Conditions: HepG2 Sp1 cis-reporter transcription, actives raise or lower the signal. Put shortly:
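Sp1-driven reporter mRNA, read as capillary electrophoresis fluorescence after RT-PCR, in transiently transfected HepG2 cells dosed for 24 h; signal change in either direction relative to DMSO.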

The nature of experiment [14]: ATG_SREBP_CIS: Attagene CIS-FACTORIAL HepG2 Assay for human Sterol Regulatory Element Binding (SREBP) (AID 2282962). The settings on record: HepG2 Attagene cis-factorial SREBP reporter, mRNA; actives raise or lower the signal. Put shortly: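 Transfected HepG2 (cis-regulated reporter library, endogenous TFs) → compound 24 h → total RNA → oligo(dT) RT → reporter-specific PCR → FAM primer extension, HpaI cut → CE fluorescence. Fit bidirectional vs DMSO.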

The target in experiment [15] is Signal transducer and activator of transcription 3 (Homo sapiens) (UniProt P40763). Kind of experiment: ATG_STAT3_CIS: Attagene CIS-FACTORIAL HepG2 Assay for human Signal Transducer and Activator of Transcription 3 (STAT3) (AID 2282963). Conditions: HepG2, Attagene cis-factorial STAT3 reporter transcription; actives raise or lower the signal. Summed up:
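Values derive from bidirectional fits relative to DMSO of reporter mRNA levels, measured by RT-PCR with capillary electrophoresis, in HepG2 cells carrying transiently transfected cis-regulated reporter units and exposed 24 h.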

Experiment [16] in a line: ATG_TA_CIS: Attagene CIS-FACTORIAL HepG2 Assay for human TA Basal Promoter (AID 2282964). The settings on record: HepG2 Attagene CIS-factorial TA basal promoter reporter; actives raise or lower the signal. Put shortly:
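Read-out: fluorescent reporter-transcript fragments resolved by capillary electrophoresis after RT-PCR and HpaI digestion. Source: HepG2 cells carrying transiently transfected multi-reporter cis constructs, treated 24 h. Endpoint fitted bidirectionally relative to DMSO.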

Experiment [17] addresses Heat shock factor protein 1 (Homo sapiens) (UniProt Q00613). The experiment is described as follows: ATG_HSE_CIS: Attagene CIS-FACTORIAL HepG2 Assay for human Heat Shock Transcription Factor 1 (HSE) (AID 2282953). The settings on record: HepG2 HSE cis-reporter, Attagene RNA transcription; actives raise or lower the signal. Summed up: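 HepG2, transient MRTU transfection, cis-promoter reporters (endogenous TF activity). 24 h compound. RNA → oligo(dT) RT → PCR → 6-FAM primer extension → HpaI cut → CE. Bidirectional fit vs DMSO.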

Experiment [18] can be described thus: ATG_PBREM_CIS: Attagene CIS-FACTORIAL HepG2 Assay for human Phenobarbital-responsive Enhancer Module (PBREM) (AID 2282955). Conditions: HepG2 PBREM cis-reporter, Attagene multiplexed transcription; actives raise or lower the signal. Summed up: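 After a 24 h incubation with test chemical, transfected HepG2 cells yield total RNA; reporter-specific RT-PCR products are fluorescently labelled, HpaI-digested and resolved by capillary electrophoresis against ROX size standards.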

Experiment [19] can be described thus: ATG_Sox_CIS: Attagene CIS-FACTORIAL HepG2 Assay for human SRY-box transcription factor (SOX) (AID 2282960). Conditions: HepG2 Attagene cis-factorial SOX reporter, mRNA; actives raise or lower the signal. Summed up:
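After 24 h of chemical treatment, transfected HepG2 reporter cells are lysed for total RNA. Transcript levels come from RT-PCR with labelled primer extension and capillary electrophoresis, analysed bidirectionally versus DMSO.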

The values below come from PubChem BioAssay (EPA / NIEHS).

Activity calls are given as the source filed them. How the source made its calls: active means hit-call score of the fitted dose curve at least 0.9, where 1 is the maximum; inactive means score below 0.9.

Transcription factor Sp1 (Homo sapiens), sequence (P08047 whole entry, looked up): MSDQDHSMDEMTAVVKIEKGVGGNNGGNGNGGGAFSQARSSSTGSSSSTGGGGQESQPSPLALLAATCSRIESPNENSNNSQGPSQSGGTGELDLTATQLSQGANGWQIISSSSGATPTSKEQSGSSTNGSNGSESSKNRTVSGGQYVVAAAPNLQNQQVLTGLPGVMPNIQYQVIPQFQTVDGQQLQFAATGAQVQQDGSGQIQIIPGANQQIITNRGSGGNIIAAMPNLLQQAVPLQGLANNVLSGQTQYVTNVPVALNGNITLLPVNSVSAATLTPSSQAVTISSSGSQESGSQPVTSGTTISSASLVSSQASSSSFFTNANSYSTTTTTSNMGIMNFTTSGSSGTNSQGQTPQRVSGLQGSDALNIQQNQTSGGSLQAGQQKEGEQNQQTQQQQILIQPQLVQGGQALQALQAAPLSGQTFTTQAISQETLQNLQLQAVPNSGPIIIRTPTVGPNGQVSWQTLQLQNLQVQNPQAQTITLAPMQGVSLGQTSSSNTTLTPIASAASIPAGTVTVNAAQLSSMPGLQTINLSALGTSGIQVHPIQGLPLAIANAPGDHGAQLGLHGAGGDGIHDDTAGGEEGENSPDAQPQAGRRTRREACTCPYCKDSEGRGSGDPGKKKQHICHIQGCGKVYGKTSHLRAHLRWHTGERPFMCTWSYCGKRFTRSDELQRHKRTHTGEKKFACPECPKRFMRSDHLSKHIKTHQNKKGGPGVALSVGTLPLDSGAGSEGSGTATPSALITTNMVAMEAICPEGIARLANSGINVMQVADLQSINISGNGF
Signal transducer and activator of transcription 3 (Homo sapiens), sequence (P40763 whole entry, looked up): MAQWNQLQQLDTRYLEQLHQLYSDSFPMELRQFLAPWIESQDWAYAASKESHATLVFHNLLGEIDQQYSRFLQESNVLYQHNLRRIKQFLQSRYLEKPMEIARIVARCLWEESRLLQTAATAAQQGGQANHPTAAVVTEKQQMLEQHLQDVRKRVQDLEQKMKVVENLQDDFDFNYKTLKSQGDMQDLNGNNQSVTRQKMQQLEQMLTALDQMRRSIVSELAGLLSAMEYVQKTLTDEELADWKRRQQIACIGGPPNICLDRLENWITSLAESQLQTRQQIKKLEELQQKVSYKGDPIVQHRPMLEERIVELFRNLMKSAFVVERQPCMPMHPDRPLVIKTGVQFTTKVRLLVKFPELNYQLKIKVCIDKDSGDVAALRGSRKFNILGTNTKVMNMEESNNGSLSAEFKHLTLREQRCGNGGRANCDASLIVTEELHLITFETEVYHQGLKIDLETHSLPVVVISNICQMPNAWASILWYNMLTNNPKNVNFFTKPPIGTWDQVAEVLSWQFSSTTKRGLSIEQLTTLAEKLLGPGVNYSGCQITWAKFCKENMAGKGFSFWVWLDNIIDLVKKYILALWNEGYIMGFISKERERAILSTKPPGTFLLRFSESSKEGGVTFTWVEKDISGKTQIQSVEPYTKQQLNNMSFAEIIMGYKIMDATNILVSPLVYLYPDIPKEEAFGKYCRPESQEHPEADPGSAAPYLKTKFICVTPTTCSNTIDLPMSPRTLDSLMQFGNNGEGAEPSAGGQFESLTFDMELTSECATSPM
Heat shock factor protein 1 (Homo sapiens), sequence (Q00613 whole entry, looked up): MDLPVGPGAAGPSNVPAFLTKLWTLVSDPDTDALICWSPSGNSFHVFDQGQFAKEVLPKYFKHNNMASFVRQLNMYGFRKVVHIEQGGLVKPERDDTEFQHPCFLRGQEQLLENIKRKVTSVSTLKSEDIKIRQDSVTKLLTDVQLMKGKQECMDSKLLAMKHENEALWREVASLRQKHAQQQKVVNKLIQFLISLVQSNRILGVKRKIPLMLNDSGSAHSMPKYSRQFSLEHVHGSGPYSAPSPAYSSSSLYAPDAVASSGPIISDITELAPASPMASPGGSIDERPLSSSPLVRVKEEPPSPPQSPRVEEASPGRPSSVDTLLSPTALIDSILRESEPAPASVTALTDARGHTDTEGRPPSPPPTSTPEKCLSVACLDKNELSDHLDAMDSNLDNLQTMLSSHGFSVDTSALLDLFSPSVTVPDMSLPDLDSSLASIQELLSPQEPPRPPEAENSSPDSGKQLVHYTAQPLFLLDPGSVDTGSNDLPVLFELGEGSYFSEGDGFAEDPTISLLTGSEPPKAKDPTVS
Paired box protein Pax-6 (Homo sapiens), sequence (P26367 whole entry, looked up): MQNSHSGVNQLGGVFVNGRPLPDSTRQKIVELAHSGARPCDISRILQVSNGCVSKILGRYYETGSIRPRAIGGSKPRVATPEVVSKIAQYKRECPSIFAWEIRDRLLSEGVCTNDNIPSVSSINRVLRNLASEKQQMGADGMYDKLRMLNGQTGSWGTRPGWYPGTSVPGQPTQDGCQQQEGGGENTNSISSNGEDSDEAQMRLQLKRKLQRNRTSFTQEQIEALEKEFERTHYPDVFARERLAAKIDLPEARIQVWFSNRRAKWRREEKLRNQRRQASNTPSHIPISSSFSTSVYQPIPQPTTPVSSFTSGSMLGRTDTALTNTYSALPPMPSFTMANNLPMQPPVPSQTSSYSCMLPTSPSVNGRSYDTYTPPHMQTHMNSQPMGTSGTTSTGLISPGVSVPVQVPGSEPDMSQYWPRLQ
Hypoxia-inducible factor 1-alpha (Homo sapiens), sequence (Q16665 whole entry, looked up): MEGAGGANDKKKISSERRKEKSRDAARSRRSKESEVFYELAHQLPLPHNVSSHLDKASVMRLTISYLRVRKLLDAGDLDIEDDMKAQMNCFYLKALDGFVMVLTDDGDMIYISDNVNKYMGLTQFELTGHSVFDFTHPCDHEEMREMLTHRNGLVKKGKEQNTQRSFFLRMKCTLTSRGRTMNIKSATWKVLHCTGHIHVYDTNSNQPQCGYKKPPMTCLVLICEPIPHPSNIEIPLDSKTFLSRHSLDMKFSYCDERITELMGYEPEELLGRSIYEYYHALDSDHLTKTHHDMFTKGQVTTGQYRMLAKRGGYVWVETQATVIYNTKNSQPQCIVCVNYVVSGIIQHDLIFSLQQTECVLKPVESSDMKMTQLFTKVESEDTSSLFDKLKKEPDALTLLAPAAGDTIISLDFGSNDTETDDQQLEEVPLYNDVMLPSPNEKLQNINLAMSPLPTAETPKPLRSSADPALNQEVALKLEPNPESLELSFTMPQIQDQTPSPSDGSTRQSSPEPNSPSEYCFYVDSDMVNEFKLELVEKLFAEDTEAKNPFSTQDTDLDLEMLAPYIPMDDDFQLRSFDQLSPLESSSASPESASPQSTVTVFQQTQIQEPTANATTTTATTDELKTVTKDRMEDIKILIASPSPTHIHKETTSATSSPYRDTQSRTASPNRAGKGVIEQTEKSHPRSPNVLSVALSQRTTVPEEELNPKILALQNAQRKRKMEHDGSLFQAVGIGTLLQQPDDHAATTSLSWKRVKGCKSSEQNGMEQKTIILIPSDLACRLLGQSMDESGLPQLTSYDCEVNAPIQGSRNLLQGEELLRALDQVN

In the case of `O=C(O)/C=C/c1ccccc1`, the compound was classed as inactive in experiment [1], in [2], in experiment [3], in experiment [4], in experiment [5] and in [6]. Further, the call in [7], in experiment [8], in [9], in experiment [10], in experiment [11] and in [12] was inactive. Moreover, the compound was called inactive in experiment [13], in experiment [14], in experiment [15] and in [16].

For the compound `O=C(OCCc1ccccc1)c1ccccc1`, the result in [1], in experiment [2], in experiment [3], in experiment [4], in experiment [5] and in experiment [7] was inactive. In addition, the result in experiment [17], in [8], in experiment [18], in experiment [9], in [10] and in [11] was inactive. Further, the result in experiment [12], in experiment [19], in [13], in [14], in experiment [15] and in experiment [16] was inactive.

`O=C(O)CC(C(=O)O)S(=O)(=O)O` (stereo unspecified): the call in [1], in experiment [2], in experiment [3], in experiment [4], in experiment [5] and in experiment [6] was inactive. Also, the call in experiment [7], in experiment [8], in [18], in experiment [9], in experiment [10] and in experiment [11] was inactive. Besides, the compound was classed as inactive in experiment [12], in experiment [13] and in experiment [15].

In the case of `CC1=NN(c2ccc(S(=O)(=O)O)cc2)C(=O)C1N=Nc1ccccc1` (stereo unspecified), the compound was classed as inactive in [1], in [2], in experiment [3], in experiment [4], in [5] and in [7]. Further, the result in [17], in [8], in experiment [18], in [9], in [11] and in [19] was inactive. Moreover, the compound was classed as inactive in [13], in experiment [14] and in [15]. In addition, the half-maximal activity concentration (AC50) (as a rule, the concentration giving half of the maximal activity seen) in experiment [10] is 100 µM (active).

Take `COc1ccc(-c2coc3cc(O)cc(O)c3c2=O)cc1`: the call in experiment [1], in experiment [2], in experiment [3], in experiment [4], in experiment [5] and in experiment [6] was inactive. The result in experiment [7], in [18], in [9], in [13], in [14] and in [15] was inactive. Also, in [16], the outcome was inactive. The results for the half-maximal activity concentration (AC50) in experiment [17], in [10] and in experiment [11] were 174 µM (active), 24.9 µM (active) and 100 µM (active), respectively.

Regarding `O=C(OCc1ccccc1)c1ccc(O)cc1`, the AC50 in [1] is 167 µM (active); in experiment [3], 187 µM (active); in experiment [6], 113 µM (active); in experiment [17], 168 µM (active); in [18], 63.7 µM (active); in experiment [9], 144 µM (active). For the same compound, the AC50 in [10] is 26.8 µM (active); in experiment [14], 72.8 µM (active); in experiment [16], 100 µM (active). For the same compound, the compound was classed as inactive in experiment [2], in [4], in experiment [5], in experiment [7], in experiment [12] and in [13]. For the same compound, the compound was called inactive in experiment [15].

Turning to `CCCCOCC(C)O` (stereo unspecified), the result in experiment [1], in [2], in experiment [3], in experiment [4], in [5] and in experiment [7] was inactive. For the same compound, the compound was called inactive in [17], in experiment [8], in experiment [18], in experiment [9], in experiment [10] and in [12]. Moreover, the compound was classed as inactive in experiment [19], in experiment [13], in experiment [14], in experiment [15] and in [16].

In the case of `COC(=O)CC(C)CCC=C(C)C` (stereo unspecified), the outcome in experiment [1], in experiment [2], in [3], in experiment [4], in experiment [5] and in experiment [6] was inactive. For the same compound, the call in [7], in [17], in experiment [8], in experiment [9], in [11] and in [12] was inactive. The call in [13], in experiment [14], in [15] and in experiment [16] was inactive. In [10], the AC50 is 69.2 µM (active).
